Measurements: ChEMBL document CHEMBL3988442, “University of Dundee, Small-Polar-MMV Screening Library” (2021)
Among all 48,000 compounds or so, about 13,000 (27%) showed an effect of 50% or more. This is one part of the list.

The compounds below were run on Wolbachia pipientis (assay: Anti-Wolbachia Cell-Based Screen). Conditions: 5 µM.
Type: functional
Parameters: scale not given: in the data most compounds retested in dose-response had high values

| SMILES | Percent Effect |
| --- | --- |
| CCC(NC(=O)C1CCN(S(=O)(=O)N(C)C)CC1)c1ccc(C)c(C)c1 (stereo unspecified) | -8.706% |
| CC(=O)N1CCCC1c1nccnc1NCc1cccnc1 (stereo unspecified) | 106.4% |
| COCCN(C(=O)c1cc(-c2ccc(C)s2)[nH]n1)C1CC1 | 0.109% |
| CCN(CC)c1ccc(NS(=O)(=O)c2cnn(CC)c2)cn1 | -19.91% |
| CN1CCC(N2CC[C@H](c3nc4ccc(C(F)(F)F)cc4[nH]3)C2)CC1 | -1.878% |
| CC1(C)C[C@H](CCNC(=O)c2ccncc2)c2ccccc2O1 | 152.5% |
| Cc1nc2sccn2c1CN(CCCN(C)C)Cc1ccco1.O=C(O)CC(O)(CC(=O)O)C(=O)O | 131.3% |
| Cc1cc(N2CCN(Cc3ccccc3)CC(O)C2)nc(N)n1 (stereo unspecified) | 4.027% |
| CC(C)Nc1nc2c(c(NC3CC3)n1)CN(C(=O)Cc1ccsc1)CC2 | -13.92% |
| CC(C)Cc1cc(NC(=O)c2n[nH]c3ccccc23)n(C)n1 | 100% |
| COc1c(CNC2CCc3cc(F)ccc32)c(C(C)C)nn1C (stereo unspecified) | 97.63% |
| COCCN1CCC(NCc2ccc(F)cc2F)C1 (stereo unspecified) | 87.91% |
| CCc1cc(C(=O)N2CCC(Nc3ccc(C)nn3)CC2)sc1C | -9.138% |
| Cc1ncc2c(n1)CCN(Cc1nc3ccccc3o1)C2 | 7.952% |
| Cc1nc2c(c(N(C)C)n1)CCN(C(=O)c1sccc1S(N)(=O)=O)C2 | -20.97% |
| Cc1noc(CCCNS(=O)(=O)N2CCCC2c2ccco2)n1 (stereo unspecified) | -11.05% |
| Cc1ccc(N2CC3(CCN(c4nccs4)C3)C2)nn1 | -7.178% |
| Cc1ccccc1C(C(=O)N(C)Cc1cnn(C)c1)N(C)C (stereo unspecified) | -13.96% |
| Cc1nc2c(c(=O)n1C)CCN(Cc1cc3cc[nH]c3cn1)CC2 | -4.621% |
| CCOc1ccc(S(=O)(=O)NCCc2ccc(N(C)C)cc2)cc1C | 13.74% |
| O=C(O)C(F)(F)F.O=C(O)C(F)(F)F.c1cc(CN2CCO[C@H]3[C@H](OCCN4CCCC4)CC[C@@H]32)co1 | 81.09% |
| COc1ccc(CNC(=O)Nc2cccnc2N2CCCC2)cc1O | 5.848% |
| O=C(CSC1CCCC1)N1CCN(c2ccc(-n3cncn3)nn2)CC1 | 20.49% |
| Cc1cc(NC(=O)CN2CCCC2c2noc(C3CC3)n2)on1 (stereo unspecified) | 2.122% |
| Cc1nn(CC(=O)NCc2cc3n(n2)CCCN(CC(C)C)C3)cc1Cl | -2.88% |
| NS(=O)(=O)CCN1CCN(c2cc(F)ccc2F)CC1 | -4.797% |

| SMILES | Percent Effect |
| --- | --- |
| CC(C)NC(=O)N1CC[C@@H]2CN(Cc3cccc(Cl)c3)S(=O)(=O)[C@@H]2CC1 | -12.85% |
| CCN1CCC(=O)N(C)Cc2cc(F)ccc21 | 110.2% |
| CC(C)(C)c1ncc(C(=O)NCCNC(=O)Cc2ccccc2)s1 | 94.92% |
| CCS(=O)(=O)N1CCc2ccc(NC(=O)NC(C)(C)C)cc21 | 107.2% |
| Cc1ccc2c(c1)C1(CCN(S(C)(=O)=O)CC1)CN2C(=O)N(C)C | 0.4399% |
| CCS(=O)(=O)CC(=O)NC(c1ccccc1)C1CCCC1 (stereo unspecified) | 90.5% |
| COCCC(=O)N1CCCC1c1nccnc1Nc1ncccn1 (stereo unspecified) | 132.2% |
| Cn1cccc1CN1CCC2(CC1)CN(c1ncccn1)CCO2.O=C(O)C(F)(F)F | 0.2482% |
| Oc1cc(CN2CCC(O)(Cn3ccnc3)CC2)nc2ccc(F)cc12 | -18% |
| Cc1nc(CNC(=O)NC2CCN(c3ncccc3Cl)C2)oc1C (stereo unspecified) | -13.94% |
| CCC1CCCCN1C(=O)Cn1nc(-c2cc(C)oc2C)cc(N)c1=O (stereo unspecified) | 172.7% |
| CN1CCC2(Cc3ccccc3CN(C(=O)Cc3cccc(Cl)c3)C2)C1 (stereo unspecified) | 135.8% |
| O=C(c1ccco1)N1CCC2(CC1)C(=O)Nc1ccccc12 | -7.592% |
| CS(=O)(=O)NCCCNCc1cc(F)ccc1Br | 85.45% |
| Cc1ccc([C@@H]2CN(C(=O)c3csc(C)n3)C[C@H]2NC(=O)C2CC2)cc1 | -2.75% |
| COCCN1CCc2cc(C(=O)N(C)C)c(NCC3CC3)nc2CC1.O=C(O)C(F)(F)F.O=C(O)C(F)(F)F | 1.501% |
| Cc1csc(Nc2cc(C3CN(c4ccncn4)C3)nc(C)n2)n1 | 120.5% |
| CNC(=O)CS(=O)(=O)C1CCN(S(=O)(=O)C2CC2)CC1 | -8.784% |
| CN1CC2(COCCN(C(=O)c3ccco3)C2)OCC1=O (stereo unspecified) | -13.58% |
| Nc1cc(-c2c[nH]nc2C2CCCN2CCCc2ccccc2)ccn1 (stereo unspecified) | 114.8% |
| CN(C(=O)c1cccc(NCC(=O)O)c1)C(C1CC1)C1CC1 | 109.4% |
| Cn1nc(COCC2CC2)c2c1CCN(C(=O)c1ccno1)C2 | 2.608% |
| CC1(C(=O)NCc2cccnc2Oc2ccc(F)cc2F)CCCNC1 (stereo unspecified) | -10.63% |
| CCC1CN(CC(=O)NCCOC)CCO1 (stereo unspecified) | -3.161% |
| COc1cc(CNC(=O)c2csc(Br)c2)ccn1 | 70.51% |
| Cc1nnc(SCC(=O)NCC(c2ccccc2Cl)N(C)C)s1 (stereo unspecified) | -0.8898% |

| SMILES | Percent Effect |
| --- | --- |
| CSCC[C@H](N)c1nnc(SCc2cc(C)ccc2C)o1.Cl | 100.9% |
| Cc1cnc(N2C[C@@H]3CCN(CC(=O)N(C)C)C(=O)[C@H]3C2)nc1.O=C(O)C(F)(F)F | -29.89% |
| CC(CO)NS(=O)(=O)c1cccc(C(C)C)c1 (stereo unspecified) | -1.865% |
| Cc1cn(Cc2ccc(F)c(F)c2)nc1N | 106.9% |
| Cc1ccc(C(=O)NCCN2CCOCC2)c(=O)[nH]1 | 10.08% |
| OCCN1CCN(Cc2coc(-c3cccc(F)c3)n2)CC1 | 105.3% |
| O=C(c1ccc(=O)[nH]n1)N1CC(c2nc(Cc3ccccc3)no2)C1 | -16.23% |
| Cn1cc(C(=O)N2CCN(c3ccc(F)cc3)CC2)ccc1=O | 27.16% |
| Cn1cnnc1C1CCCN(C(=O)NCCc2ccccn2)C1 (stereo unspecified) | -4.673% |
| CCNc1ncc(C(=O)N[C@H]2CC[C@H](n3cnnc3)CC2)cn1 | -5.329% |
| Cn1cc(C(=O)N[C@@H]2CN(Cc3ccoc3)[C@@H]3CCCO[C@@H]32)cn1 | 112.9% |
| CC(C)CC(NC(=O)c1cc(-c2cccn2C)n[nH]1)c1ncnn1C (stereo unspecified) | 13.42% |
| CC(C)N1CCN(C)CC(Cc2cc(N(C)C)ncn2)C1 (stereo unspecified) | 93.36% |
| Cc1cccc(NC(=O)N2CCN(Cc3nnc(C(C)C)o3)CC2)c1 | -19.75% |
| Cc1ccc(C(F)(F)F)cc1C(=O)N[C@H]1CN(CCO)C[C@@H]1C1CC1 | 7.552% |
| O=C(NC1(c2nccs2)CCCC1)c1cc(C2CC2)on1 | -6.868% |
| CC1CCCCN1S(=O)(=O)NCc1cccnc1OC1CCCC1 (stereo unspecified) | 2.179% |
| Cc1cc(-c2nccs2)nc(C2CCN(Cc3ccncc3)CC2)n1.Cl | 130.1% |
| CC(C)(C)c1cnc(CN2CCN(c3ncccn3)CC2)o1 | -4.757% |
| Cc1ncc(C(=O)NC2CCN(CCOc3ccc(Br)cc3)CC2)s1 | -10.45% |
| COC(=O)c1c(Cl)c(C2CC2)nc2onc(C)c12 | 129% |
| CC(C)(C)CN1CCOC[C@H]1c1nc(-c2cccc(F)c2)c[nH]1 | 4.483% |
| Cc1cnc(CNC(=O)[C@@H]2CC[C@@H]3[C@@H](CCN3Cc3ccco3)O2)cn1 | -4.994% |
| Cc1nnc2n1CCN(C(=O)c1cnc3c(cnn3C(C)C)c1)C2 | -12.78% |
| O=C(NCCc1ccccn1)NC1CCN(c2ncccn2)CC1 | 4.674% |
| CN(C)S(=O)(=O)N1C[C@@H]2CC[C@H](C1)N(Cc1ccc3c(c1)OCCO3)C2 | 2.095% |

| SMILES | Percent Effect |
| --- | --- |
| CS(=O)(=O)NCCC1CCCN(Cc2ccccc2F)C1 (stereo unspecified) | -31.18% |
| O=C(CCc1nc(Cl)n[nH]1)N1CCC2(CCCN(CC3CCC3)C2=O)C1 (stereo unspecified) | -5.22% |
| COCCC(=O)N1CCC2(CCN(Cc3cccc(F)c3)C2)C1 (stereo unspecified) | 0.08604% |
| Cc1cc(Cl)c(C)c(S(=O)(=O)N2CCN(Cc3ccccn3)CC2)c1Cl | 101.6% |
| CNS(=O)(=O)c1ccc(C(=O)NCCc2ccccn2)cc1 | -0.4969% |
| CCn1ncnc1C(C)NC(=O)C1CCN(C2CCCCC2)CC1 (stereo unspecified) | -9.983% |
| O=C(c1ccsc1)N1C[C@@H](CN2CCCC2)[C@@H](CO)C1 | 20.63% |
| O=C(NCCCC(=O)N1CCN(CC2CC2)c2ccccc21)C1CC1 | -7.741% |
| CNc1ncc(CN(C)C(=O)[C@@]23CNC[C@@H]2CN(C2CCCC2)C3)cn1 | 3.616% |
| O=C(COc1cccnc1)NCc1nncn1C1CCCCC1 | -1.054% |
| Cc1nccc(C2CCCN(S(=O)(=O)N3CCOCC3)C2)n1 (stereo unspecified) | 96.21% |
| CCS(=O)(=O)c1ccc(NCc2csc(C(C)C)n2)cc1 | 5.353% |
| CCO[C@H]1CO[C@@]2(CCCN(C(=O)c3ccc(OC)c(F)c3)C2)C1 | -0.1252% |
| CC1CCN(CC(O)Cn2cnc3ccsc3c2=O)CC1 (stereo unspecified) | -6.513% |
| CC(C)N1c2sc(-c3ccccc3)nc2CC1C(=O)NC1CCCC1 (stereo unspecified) | 22.35% |
| CC(C)C(=O)N1CCN(Cc2cc(-c3ccncc3)nn2C)CC1 | -9.87% |
| CC(C)NC(=O)c1noc2c1CN(Cc1cnn(C)c1)CC2 | 212.5% |
| CCCc1nc(C)cc(N2CCC3(CCC(=O)N(CCO)C3)CC2)n1 | 3.34% |
| COCCOc1ccc(NC(=O)N2CCCC2c2ccncc2)cn1 (stereo unspecified) | -3.019% |
| O=C1CN(S(=O)(=O)c2ccc(F)cc2)CC(O)CN1CC1CC1 (stereo unspecified) | 106.3% |
| O=C(C1CCCO1)N1CCCn2c(nnc2Cn2cccn2)C1 (stereo unspecified) | -13.04% |
| CC(C)C(=O)NC1COC2(CCN(C(=O)c3ccc[nH]3)CC2)C1 (stereo unspecified) | 3.438% |
| N#Cc1ccc(CN2CCCN(CCCn3cncn3)CC2)cc1 | -13.2% |
